From PubChem BioAssay (NCATS)
“And” between values parts separate entries of the source, which are not always exact repeats. Equal values may be shown once. Inconclusive results are not listed. The source made the active and inactive calls. Unless noted, calls come from the whole dose curve.

Legend:
[1] = qHTS Assay for Lipid Storage Modulators (AID 1519); details: Drosophila S3 cells, BODIPY lipid droplet/cell ratio, laser cytometry, cells loaded with oleic acid; for activity change, negative = inhibition: % is set by controls: 0 for no effect and ±100 for the full control effect
Outline: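 Cells seeded at 5,000 per well were treated with compounds over a concentration series and loaded with oleic acid (400 uM, as added). Lipid droplet fluorescence (488 nm excitation, 500-530 nm channel) was read by laser-scanning cytometry and normalized to 20 uM Triacsin C.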

[2] = biological target: alpha-glucosidase (Oryza sativa, rice) (UniProt Q653V4); experiment: Counterscreen for Glucocerebrosidase Inhibitors: qHTS Assay for Rice alpha-Glucosidase at pH 5.0 (AID 997; active = well fitted curve in the direction sought with a large enough effect; an effect the other way counts as inactive or inconclusive;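 note: 0% = full activity with enzyme and -100% = basal without enzyme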); details: rice alpha-glucosidase enzyme activity; series mostly up to 76.9 µM
Outline: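 Endpoint fluorogenic assay at pH 5.0: compounds (0.7 nM to 77 uM) titrated against 4 nM rice enzyme and 400 uM 4-MU-alpha-glucoside for 20 min at room temperature; NaOH/glycine stop, read ex 365/em 440 nm, Hill-fitted AC50.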

[3] = biological target: Alpha-galactosidase A (Homo sapiens) (UniProt P06280); experiment: Counterscreen for Glucocerebrosidase Inhibitors: qHTS Assay for Human alpha-Galactosidase at pH 4.5 (AID 992; active = well fitted curve in the direction sought with a large enough effect; an effect the other way counts as inactive or inconclusive; note: 0% is about no effect); details: purified enzyme, fluorogenic substrate; series mostly up to 76.9 µM
Alpha-galactosidase A (Homo sapiens), sequence (P06280 whole entry, looked up): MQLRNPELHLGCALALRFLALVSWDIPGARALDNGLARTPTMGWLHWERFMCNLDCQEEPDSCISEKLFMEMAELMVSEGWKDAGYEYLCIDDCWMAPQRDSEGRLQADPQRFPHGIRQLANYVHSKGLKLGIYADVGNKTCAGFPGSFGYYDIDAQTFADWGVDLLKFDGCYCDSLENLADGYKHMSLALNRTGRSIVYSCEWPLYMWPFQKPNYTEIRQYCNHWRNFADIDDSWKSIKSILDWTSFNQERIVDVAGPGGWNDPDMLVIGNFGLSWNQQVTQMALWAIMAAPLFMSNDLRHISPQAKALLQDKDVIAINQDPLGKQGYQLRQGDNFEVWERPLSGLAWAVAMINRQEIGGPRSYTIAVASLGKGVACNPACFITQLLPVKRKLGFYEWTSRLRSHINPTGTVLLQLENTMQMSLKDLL
Outline: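 Fluorogenic 1536-well qHTS at pH 4.5 (citrate, Tween-20): 2 nM enzyme, 80 uM 4-MU-alpha-galactoside, 20 min room temperature, NaOH/glycine stop. Titration 0.7 nM to 77 uM, data normalized to no-enzyme and full-activity controls, Hill-fitted AC50.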

[4] = measured here: cell count channel max response
[5] = measured here: lipid channel max response

| SMILES | activity change, negative = inhibition ([1]; at 57.5 µM (top of the series)) | max response [1, 4] | max response [1, 5] | outcome [2] | activity change, negative = inhibition ([1]; at 25.7 µM (top of the series)) | outcome [3] |
| --- | --- | --- | --- | --- | --- | --- |
| Cc1ccc(O)c(C(CCN(C(C)C)C(C)C)c2ccccc2)c1 (stereo not given) | 7.57% (inactive) | 3.1% | 8.45% | – | – | – |
| CC(Cc1ccc(O)c(O)c1)(NN)C(=O)O (stereo not given) | 4.17% (inactive) | 0.886% | 8.76% | – | – | – |
| CN(C)CC[C@H](c1ccc(Cl)cc1)c1ccccn1 | – | 4.39% | 4.57% | inactive | -0.988% (inactive) | – |
| Oc1cc2c(cc1O)C1c3ccc(O)c(O)c3OCC1(O)C2 (stereo not given) | 6.13% (inactive) | -4.57% | 5.65% | – | – | – |
| COc1ccc2c(c1OC)C(=O)OC2[C@H]1c2c(cc3c(c2OC)OCO3)CCN1C (stereo not given in full) | – | -11.8% | -9.72% | inactive | 0.244% (inactive) | inactive |
| CN(N=O)C(=O)N[C@H]1C(O)OC(CO)[C@@H](O)[C@H]1O (stereo not given in full) | -2.09% (inactive) | 10.4% | 8.35% | – | – | – |
| O=c1c(O)c(-c2ccc(O)c(O)c2)oc2cc(O)ccc12 | 4.11% (inactive) | -27.3% | -24.1% | – | – | – |
| COc1ccc([C@@H]2CNC(=O)C2)cc1OC1CCCC1 | – | -4.18% | -7.27% | – | -2.44% (inactive) | – |
| OCC(O)C(O)C(O)CO (stereo not given) | -0.297% (inactive) and 2.14% (inactive) | 13.1% and 19.4% | 16.9% and 22.3% | – | – | – |
